Assay results published in PubChem BioAssay (NCI).
Compounds without any hit were thinned out: in the full panel of roughly 83,000, 20% have a hit.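 Each cell line was grown in a 96-well plate and treated with one concentration of compound for 48 hours. Values below 10 were considered active.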 Unmarked numbers belong to inactive results. Calls of active or inactive are those of the source.

Tests used:
Assay in all cases: NCI-60 one-dose screen, 48 h (100 = growth as untreated, 0 = no growth, -100 = all killed)
Conditions in all cases: 10 µM unless noted
T-47D breast = test system: T-47D breast
BT-549 breast = test system: BT-549 breast
MDA-MB-435 melanoma = test system: MDA-MB-435 melanoma
MCF7 breast = test system: MCF7 breast
HCT-116 colon = test system: HCT-116 colon
HCC-2998 colon = test system: HCC-2998 colon
KM12 colon = test system: KM12 colon
SW-620 colon = test system: SW-620 colon

Row | Structure (SMILES) | growth (T-47D breast) | growth (BT-549 breast) | growth (MDA-MB-435 melanoma) | growth (MCF7 breast) | growth (HCT-116 colon) | growth (HCC-2998 colon) | growth (KM12 colon) | growth (SW-620 colon)
1 | Clc1nc(Cl)c2ncn(CCOCCn3cnc4c(Cl)nc(Cl)nc43)c2n1 | -53.9% (active) | -94.1% (active) | -90.1% (active) | -48.9% (active) | -79.7% (active) | -87.5% (active) | -85.9% (active) | 
2 | COc1ccc(CNCCN2C(=O)c3ccc4c5c(ccc(c35)C2=O)C(=O)N(CCNCc2ccc(OC)cc2)C4=O)cc1 | -19% (active) |  | -71.4% (active) | -79.2% (active) | -72.4% (active) | -92.3% (active) | -81.8% (active) | -88% (active)
3 | COc1ccc(-c2nc(SCCC(C)C)nc(N/N=C(/C)c3ccc(C)cc3)c2C#N)cc1 | 87.1% | 91% | 103% | 91.4% | 93.2% | 99% | 93.5% | 
4 | COc1cc2nnn3c4ncccc4c(N=O)c3c2cc1OC | 51.8% |  | 90.5% | 21.4% | 28.9% | 106% | 87% | 46.3%
5 | COc1ccccc1Nc1cc(O)c2c(=O)cc(-c3ccccc3)oc2c1 | 31.4% | 40.9% | -24.3% (active) | 17.3% | 14.1% | 71.9% | 36.2% | 
6 | CC1(c2ccccc2)NC(=O)N(CC(=O)Nc2cccc(I)c2)C1=O (configuration not stated) | 81.5% |  | 102% | 85.5% | 97.5% | 106% | 90.9% | 92.2%
7 | COc1ccc(OC)c(/C=C/[C@H]2O[C@@H](C)[C@H](O)[C@@H]2O)c1 | 96% | 104% | 100% | 101% | 101% | 108% | 112% | 
8 | C=C(C)[C@@H]1CC[C@]2(C(=O)NCC(=O)OC)CC[C@]3(C)[C@H](CC[C@@H]4[C@@]5(C)Cc6c([nH]c7ccccc67)C(C)(C)[C@@H]5CC[C@]43C)[C@@H]12 | 47.7% | 81.3% | 90% | 63.5% | 42% | 103% | 79.2% | 
9 | CC(C)CN(C(=O)c1ccc(Cl)cc1)c1c(N)n(CC(C)C)c(=O)[nH]c1=O | 105% |  | 112% | 95% | 96.2% | 106% | 102% | 100%
10 | COc1ccc(-c2nc(N/N=C/c3cccc(Br)c3)nc(N3CCOCC3)c2C#N)cc1 | 77% | 100% | 87.9% | 59.3% | 32.9% | 75.4% | 44.2% | 
11 | Cc1nccc2c3ccc(OCc4cn(-c5ccc(Cl)cc5)nn4)cc3n(CCCc3ccccc3)c12 | 74.7% | 31.8% | 27.8% | 20.2% | 31.7% | 70.9% | 35.2% | 
12 | CC(=O)CCSc1ccc(OC(C)=O)cc1 | 91.9% | 96.5% | 104% | 102% | 97% | 89.7% | 99.9% | 
13 | COc1cc2c(cc1[N+](=O)[O-])-c1ccc([N+](=O)[O-])cc1/C2=N/NC(N)=S | 57.4% | 61.6% |  | 22.5% | 33.8% | 72.8% | 70.5% | 40.6%
14 | CC(=O)Nc1ccc(C(=O)Nc2cc(-c3ccccc3)ccc2N)cc1 | 66% | 102% | 60.1% | 55.6% | 50.1% | 90.7% | 73.2% | 
15 | c1ccc(CCSc2ncnc3nc[nH]c23)cc1 | 74.2% | 117% | 79.5% | 88.3% | 88.1% | 97.1% | 93.6% | 
16 | OC(c1ccccc1)c1ccccn1 (configuration not stated) | 87.4% | 93.4% | 104% | 102% | 103% | 104% | 102% | 
17 | Cc1c2c(cc[n+]1Cc1ccccc1)c1ccc(OCC3CCCCC3)cc1n2CC1CCCCC1 | -74.1% (active) | -91% (active) | -84.9% (active) | -92.3% (active) | -98.3% (active) | -93.2% (active) | -99.9% (active) | 
18 | C=C1C(=O)O[C@H]2[C@H]1CC/C(COC(=O)NCCc1c[nH]c3ccc(Cl)cc13)=C\CC[C@@]1(C)O[C@@H]21 | -40% (active) | -52.9% (active) | -91.5% (active) | 8.5% (active) | -88.9% (active) | 55.1% | 11.3% | 
19 | CC[C@H](CC[C@@H](C)[C@H]1CC[C@H]2[C@@H]3CC=C4C[C@@H](OCCc5nn[nH]n5)CC[C@]4(C)[C@H]3CC[C@]12C)C(C)C | 90.2% | 116% | 112% | 101% | 95.1% | 109% | 100% | 
20 | CC(c1ccccc1)n1ccnc1CO (configuration not stated) | 104% | 113% | 98.4% | 97.3% | 104% | 90.6% | 109% | 
21 | CN1CCCC1=Nc1ccccc1 | 106% | 130% |  | 97.2% | 114% | 110% | 114% | 112%
22 | O=CNc1cc(Cl)cc(Cl)c1 | 100% | 99.4% | 107% | 98.3% | 100% |  | 101% | 
23 | COc1cc(C2CC(c3cccc(Nc4ccncc4)c3)=NN2c2cc(Cl)cc(Cl)c2)cc(OC)c1OC (configuration not stated) | 26.7% | 104% | -85% (active) | -50.7% (active) | 87.3% | -60.4% (active) | -75.7% (active) | 
24 | c1ccc(-c2nn(-c3ccccc3)[n+](-c3ccccc3-c3ccccc3)n2)cc1 | 19.2% | -0.13% (active) | 6.4% (active) | 8.29% (active) | 7.4% (active) | 18.9% | 9.9% (active) | 
25 | O=C(Cc1ccc(/C=C/C(=O)c2ncc[nH]2)cc1)Nc1ccc(C(F)(F)F)cc1 | 29.2% | 44% | -1.95% (active) | 10.3% | -58.7% (active) | 59.3% | -41.3% (active) | 

Row | Structure (SMILES) | growth (T-47D breast) | growth (BT-549 breast) | growth (MDA-MB-435 melanoma) | growth (MCF7 breast) | growth (HCT-116 colon) | growth (HCC-2998 colon) | growth (KM12 colon) | growth (SW-620 colon)
26 | O=C(Nc1ccc(F)cc1)c1c(NC(=O)C(F)(F)F)sc2c1CCCCC2 |  | -2.41% (active) | 3.22% (active) | 3.61% (active) | 1.79% (active) | 10.1% | 2.08% (active) | 11.6%
27 | Cc1c([N+](=O)[O-])cc(C(C)(C)C)cc1[N+](=O)[O-] |  | 102% | 107% | 92.8% | 87.3% | 95.2% | 102% | 98.9%
28 | C=CCn1c(SCC(=O)Nc2ccc(C(=O)/C=C/c3cc(OC)c(OC)c(OC)c3)cc2)nnc1-c1cc(-c2ccc(S(C)(=O)=O)cc2)nc2ccccc12 |  | 79.4% | 88.6% | 50.6% | 27.4% | 111% | 75.2% | 77%
29 | CCN(CC)CCCC(C)Nc1c2c(nc3ccc(OC)cc13)CCCC2 (configuration not stated) |  | 101% | 103% | 91.4% | 73.6% | 103% | 106% | 103%
30 | CS(=O)(=O)c1ccc(-c2cc3c(oc2=O)-c2ccccc2OC3O)cc1 (configuration not stated) |  | 107% | 111% | 84.8% | 95.9% | 97.5% | 95.1% | 97.8%
31 | CC(=O)OCC(=O)[C@@]1(O)CC[C@H]2[C@@H]3CC(=C(Br)Br)C4=CC(=O)CC[C@]4(C)[C@H]3C(=O)C[C@@]21C |  | 73.5% | 100% | 84.4% | 68.3% | 95.8% | 93.6% | 95.3%
32 | O=C(CCN1CCCC1)Nc1ccc2c(Nc3ccccc3)c3ccccc3nc2c1 |  | 41% | -93.5% (active) | -13.5% (active) | -45.4% (active) | -74.1% (active) | 16.1% | -27.9% (active)
33 | COc1cccc(-c2nc3occn3c2-c2ccnc(NCCCNS(=O)(=O)c3cccc(F)c3)n2)c1 |  | 96.1% | 63.2% | 78.1% | 82% | 127% | 92.6% | 115%
34 | COC(=O)Nc1ccc(NC(=O)OC)cc1 |  | 84.6% | 101% | 92.1% | 83.9% | 106% | 111% | 104%
35 | C#CCNC(=O)[C@H](Cc1ccccc1)NC(=O)[C@]12CC[C@@H](C(=C)C)[C@@H]1[C@H]1CC[C@@H]3[C@@]4(C)Cc5c([nH]c6ccccc56)C(C)(C)[C@@H]4CC[C@@]3(C)[C@]1(C)CC2 |  | 105% | 105% | 85.3% | 85.9% | 109% | 103% | 111%
36 | CCCCCCCCN1C(=O)/C(=c2\sc3n(c2=O)C2C(NN=3)N(CC)C(=O)N2CC)c2ccccc21 (configuration not stated) |  | 86.9% | 57.3% | 85.2% | 63.2% | 103% | 89.9% | 86.8%
37 | O=C1/C(=C/c2ccc(O)cc2)COc2ccc(-c3ccccc3)cc21 |  | 80.9% | 60.7% | 34.2% | 32.1% | 82% | 19.4% | 76.4%
38 | Cc1ccccc1C(c1ccccc1)c1ccccc1C |  | 86.1% | 105% | 98.8% | 73.2% | 101% | 98.2% | 97.7%
39 | CCN(CC)S(=O)(=O)c1cccc([N+](=O)[O-])c1 |  | 79.1% | 99% | 103% | 80.7% | 101% | 108% | 100%
40 | COc1cc(/C=C/C(=O)c2c(C)oc3nc[nH]c(=O)c23)ccc1O |  | 100% | 102% | 90.2% | 102% | 100% | 103% | 100%
41 | Cc1ccc2[nH]c(=O)cc(-n3nncc3COc3ccc(C=O)cc3)c2c1 |  | 90.8% | 103% | 95.6% | 108% | 109% | 106% | 99.4%
42 | CN(Cc1ccccc1)c1nc(Cl)c(C2CC(c3ccc(Cl)cc3)=Cc3[nH][nH]c(=O)c32)s1 (configuration not stated) |  | 67.7% | 85% | 47.6% | 94.2% | 104% | 103% | 99.8%
43 | CCCCCCC/C=C/[C@H]1O[C@]2(O)C(=O)C=C3C[C@@H](O[C@@H]4O[C@H](CO)[C@@H](O)C(O)[C@@H]4O)C[C@@H]3[C@H]2C=C1C (some centres not stated) |  | -18.6% (active) | -19.9% (active) | 8.66% (active) | -45.9% (active) | 32.8% | 15.5% | -28.5% (active)
44 | COc1ccc(Cl)cc1NC(=O)c1c(NC(=O)C(F)(F)C(F)(F)F)sc2c1CCCCC2 |  | -4.71% (active) | 8.76% (active) | 4.9% (active) | -0.0954% (active) | 15.9% | 3.84% (active) | 12.8%
45 | CCN(CC)CCCC(Nc1c2ccc(Cl)cc2nc2ccc(OC)cc12)c1ccc(Cl)cc1 (configuration not stated) |  | 43.4% | -88.2% (active) | -73.8% (active) | -88.8% (active) | -75.4% (active) | -56.9% (active) | -75.8% (active)
46 | CN(C)Cc1c(-c2ccccc2)[nH]c2ccccc12 |  | 75.3% | 105% | 81.8% | 67.9% | 98.2% | 96.7% | 99.6%
47 | O=C(Nc1cccc(Cl)c1)Oc1c(Br)c(Br)c(Br)c(Br)c1Br |  | 79.5% | 99.8% | 93.9% | 80.3% | 94.7% | 106% | 102%
48 | CC1(C)NCCC[C@]2(C)[C@H]3CC=C4[C@@H]5C[C@@](C)(CO)CC[C@]5(C)CC[C@@]4(C)[C@]3(C)CC[C@@H]12 |  | 78.5% | 51.5% | 40.7% | 21% | 60.5% | 52.8% | 74.1%
49 | CCOC(=O)c1ccc(Nc2ccnc(SCC(=O)c3ccc(C#N)cc3)n2)cc1 |  | 50.1% | 68.4% | 67% | 71.8% | 103% | 54.5% | 89.8%
